Bioassay records deposited in PubChem BioAssay by National Center for Advancing Translational Sciences (NCATS).
LDHA inh = inhibitors of human lactate dehydrogenase A; P00338; purified LDHA, NADH/diaphorase-resazurin fluorescence; stronger effect = lower value; activity change, % (values are at about 110 or 230 µM); 0.15% of 480,000 active; in the data active means activity change below about -30%; inconclusive means mostly about -25% to -30%;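 further: plate controls were DMSO wells for no effect and wells without enzyme for full effect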
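Enzyme activity of human lactate dehydrogenase 5 (2 nM; 0.06 mM NADH, 0.2 mM pyruvate, 5 min, RT) is measured via a resazurin/diaphorase fluorescence readout of residual NADH.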
mIDH1 inhibitor = inhibitors of human mutant IDH1 R132H; IDH1-R132H enzyme, NADPH consumption, diaphorase/resazurin fluorescence; O75874; 0.093% of 390,000 active; Potency, µM (doses to about 76.6 µM), without a hit: top-dose activity change, negative = inhibition, most hits filed as inhibitors; active means well fitted inhibition curve with a large enough effect; inconclusive means small, poorly fitted or top-dose-only effect; inactive means no such curve, though single readings can be large or run the other way; further: potency means the concentration at half of the fitted maximal effect; on the % scale 0 is the no-effect control and ±100 the full control effect; nearly all actives have a fitted effect of over 65% in size
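IDH1-R132H (0.5 ug/mL) preincubated 30 min with compound, then NADPH (0.016 mM) and alpha-KG (2 mM) added; 80 min at RT, pH 7.5. Remaining NADPH coupled via diaphorase/resazurin to fluorescence (540/590 nm); concentration-response curves normalized to no-enzyme control.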
Menin-MLL TR inh = menin-MLL binding inhibition, Texas Red mutant peptide. Menin + Texas Red MLL mutant peptide, fluorescence polarization. 0.23% of 270,000 active. Potency, µM (top dose mostly 61.6 µM), for inactives: top-dose FP activity change, negative = inhibition, usual class: inhibitors; active means well fitted inhibition curve with a large enough effect in the polarisation, with a control signal flat, not every such curve was filed as active; inconclusive means small, poorly fitted or top-dose-only effect, or effect the other way, or a change in a side signal; inactive means no such curve, though single readings can be large or run the other way; the % refers to the polarisation; further: potency means the concentration at half of the fitted maximal effect; % of control where 0% means no effect
Target sequence (O00255 whole entry, looked up): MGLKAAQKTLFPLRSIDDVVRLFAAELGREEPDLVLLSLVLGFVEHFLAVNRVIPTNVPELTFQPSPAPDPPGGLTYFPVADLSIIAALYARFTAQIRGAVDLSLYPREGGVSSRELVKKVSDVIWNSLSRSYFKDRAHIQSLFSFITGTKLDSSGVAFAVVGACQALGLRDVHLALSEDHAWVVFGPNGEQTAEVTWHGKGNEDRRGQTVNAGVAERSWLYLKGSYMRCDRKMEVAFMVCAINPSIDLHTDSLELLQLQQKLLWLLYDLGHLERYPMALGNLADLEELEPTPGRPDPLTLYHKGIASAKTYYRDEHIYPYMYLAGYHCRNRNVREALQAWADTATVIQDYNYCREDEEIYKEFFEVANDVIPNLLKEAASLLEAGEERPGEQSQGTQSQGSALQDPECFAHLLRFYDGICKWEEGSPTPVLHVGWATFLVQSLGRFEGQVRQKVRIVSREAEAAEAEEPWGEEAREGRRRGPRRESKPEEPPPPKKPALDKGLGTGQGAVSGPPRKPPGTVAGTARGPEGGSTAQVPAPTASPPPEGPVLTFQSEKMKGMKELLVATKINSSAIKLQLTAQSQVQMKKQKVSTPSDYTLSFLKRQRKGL
Menin MLL FP FL = inhibitors of human menin-MLL interaction, wild-type MLL peptide; Fluorescence polarization, fluorescein-MLL peptide displacement from menin; FP activity change, % at 61.4 µM; 290,000 tested, under 10 active; AID 1766; active means well fitted curve in the direction sought with a large enough effect in the polarisation, not every such curve was filed as active; inconclusive means small, poorly fitted or top-dose-only effect, or effect the other way, or a change in a side signal; inactive means no such curve, though single readings can be large or run the other way; the % refers to the polarisation; further: % of control where 0% means no effect
pAkt inh = blocks phosphorylation of Akt; 0.32% of 360,000 active; AID 651550; Neuro2A IGF-stimulated pAkt S473 HTRF, 20 min; stronger effect = lower value; activity change, % for hits at 50 µM; in the data active means activity change below about -80%; inconclusive means mostly about -51% to -80%; further: on the % scale 0 is the no-effect control and ±100 the full control effect
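Single-point screen (50 µM final compound) in Neuro2A cells stimulated 20 min with 6 nM IGF at 37 deg C. After lysis, Ser473-phosphorylated Akt read by HTRF (ex 330 nm, em 615/665 nm) as the 665/615 ratio.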
MLL CXXC-DNA inh = inhibitors of human MLL CXXC domain-DNA interaction; Q03164; MLL-CXXC / FITC-HOXA9 DNA fluorescence polarization; Potency, µM (highest dose often 115 µM), without a hit: at the top dose activity change, negative = inhibition, hits mostly inhibitors; 0.037% of 290,000 active; AID 2662; active means well fitted inhibition curve with a large enough effect in the polarisation, with a control signal flat, not every such curve was filed as active; inconclusive means small, poorly fitted or top-dose-only effect, or effect the other way, or a change in a side signal; inactive means no such curve, though single readings can be large or run the other way; the % refers to the polarisation; further: potency means the concentration at half of the fitted maximal effect
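Fluorescence polarization: 7 uM MLL-CXXC (stock) preincubated 5 min with compounds, then 50 nM fluorescein-HOX-A9 DNA (stock) added; 30 min ambient. Buffer 50 mM Tris-HCl pH 7.5, 50 mM NaCl, 1 mM DTT, 0.05% BSA.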
* = called active by the depositor; i = inactive; ? = inconclusive; . = no result shown; ! = not active in a repeat. Only some compounds are listed: those with a hit (about 0.54% of all), similar ones and a draw of the others.

SMILES	LDHA inh	mIDH1 inhibitor	Menin-MLL TR inh	Menin MLL FP FL	pAkt inh	MLL CXXC-DNA inh
CCCCN1C(=O)/C(=C/c2ccc(N(C)C)cc2)C(=O)N(Cc2ccco2)C1=O	2.2	-0.7%	25.1µM*	?	i	?
Cc1cc(C(=O)CCl)c(C)[nH]1	3.5	.	.	.	.	.
CCC(CC)N1CCN(Cc2nc3ccccc3c(=O)n2-c2ccc(F)cc2)CC1	0.4	-1.6%	-10.0%	-9.7	i	2.7%
CCCCCCCCCCCCCCCC[N+](C)(C)C	3.3	-5.2%	28.2µM*!	1.8	i	?
CC1=NN(c2ccccc2)C(=O)/C1=C/c1c(O)[nH]c(=O)[nH]c1=O	-8.4	0.9%	21.3%	-1.3	i	1.4%
O=C1NC(=O)C(=Cc2ccccc2Oc2ccc(F)cc2)C(=O)N1	-40.2*	1.9%	21.1%	-0.3	i	-4.4%
Cc1cc(/C=C2\C(=O)NC(=O)N(c3ccc(F)cc3)C2=O)c(C)n1-c1cccc(C(=O)O)c1	1.4	10.9%	9.8%	8.2	i	-18.6%
CN1C(CC(O)c2ccccc2)CCCC1CC(O)c1ccccc1 (stereo not given)	-1.8	3.3%	.	.	i	.
CN(C)c1ccc(C2CC2N)cc1 (stereo not given)	21.6	.	.	.	.	.
CCOc1ccccc1N=C1SCCCN1C	-37.7*	5.4%	3.3%	5.3	i	-10.4%
CC(=O)OC1CC(OC2C(O)CC(OC3C(O)CC(OC4CC(O)C5(C)C(CC[C@@H]6[C@@H]5CCC5(C)C(C7=CC(=O)OC7)CCC65O)C4)OC3C)OC2C)OC(C)C1O (stereo not given in full)	2.5	.	.	.	.	.
Cc1cccc(CN2CCN(C(=O)Cc3n[nH]c(=O)c4ccccc34)CC2)c1	-13.6	.	.	.	.	.
COc1ccc(C2SCC(=O)Nc3c2c(=O)[nH]n3C2CCCCC2)cc1 (stereo not given)	-4.0	-7.9%	1.4%	0.2	-105.2%*	0.0%
O=c1c2ccccc2nc(CN2CCCCCC2)n1-c1ccc(F)cc1	-0.4	0.5%	17.8µM*	-27.1	i	9.7%
O=C1NC(=S)NC(=O)C1=Cc1ccc(Br)s1	-38.1*	-10.1%	67.8%	?	i	?
CCOc1ccc(CN2CCN(c3cccc(C)c3C)CC2)cc1	0.7	.	.	.	.	.
CCOP(=S)(OCC)N1CCOCCOCCN(P(=S)(OCC)OCC)CCOCCOCC1	2.5	8.8%	?	-3.5	i	1.4%
O=C(c1ccco1)c1cn(Cc2ccccc2)c2ccccc12	-4.0	3.7%	?	5.1	-86.8%*	-1.9%
C#C[C@]1(O)CCC2C3CCC4=C/C(=N/OCC(=O)NC(C)C(=O)NC(CCSC)C(=O)O)CC[C@]4(C)C3CC[C@@]21C (stereo not given in full)	1.3	22.2%	25.1µM*	-16.0	i	4.0%
S=C(NCCc1ccccc1)N1Cc2ccccc2-n2nncc2C1	-36.4*	20.0%	.	.	i	.
O=C(c1ccco1)c1cn(Cc2ccccc2Cl)c2ccccc12	0.7	-0.7%	13.5%	1.4	i	21.1%
c1coc(CN2Cc3ccccc3-n3nncc3C2)c1	-31.6*	-1.7%	.	.	i	.
CCOP(=O)(OCC)C(CC)N1CCOCC1 (stereo not given)	-5.2	1.5%	0.1%	-0.8	-117.7%*	11.4%
O=c1c2ccccc2nc(CSc2ncnc3nc[nH]c23)n1-c1ccccc1	-8.8	1.9%	-24.4%	0.9	-84.0%*	3.8%
O=C1OCCC1Sc1ncccc1Cl (stereo not given)	2.3	.	.	.	.	.
COc1cc(/C=C(/C)[N+](=O)[O-])cc(OC)c1OC	3.0	.	.	.	.	.
OC(CN(Cc1ccccc1)Cc1ccccc1)c1ccc2cc[nH]c2c1 (stereo not given)	-6.5	.	.	.	.	.
Cn1c[n+](C)cc1C(O)c1ccccc1 (stereo not given)	-61.3*!	0.4%	3.8%	1.0	i	-3.3%
COC[C@H]1OC(=O)c2coc3c2[C@@]1(C)C1=C(C3=O)[C@H]2CCC(=O)[C@@]2(C)C[C@H]1OC(C)=O	.	.	10µM*	?	.	.
CCOC(=O)CNC(=O)N1Cc2ccccc2-n2nncc2C1	-33.2*	-6.4%	.	.	i	.
